In publication PMC4336329 (PLoS ONE, 2015):
In all, about 310,000 compounds went through this assay and about 14,000 (4.5%) showed an effect of 50% or more. The effect is printed as a negative number. The entries come from a sample that favours strong results as a whole.

Biological target: human ether-à-go-go-related gene (hERG) potassium channel (human, UniProt Q12809)
Test: primary screen, population patch clamp on CHO cells stably expressing hERG; higher = less effect of the substance
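Note: peak tail current of the secondary pulse compared with the same well before compound.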

Chain of human ether-à-go-go-related gene (hERG) potassium channel (Q12809 whole entry, looked up): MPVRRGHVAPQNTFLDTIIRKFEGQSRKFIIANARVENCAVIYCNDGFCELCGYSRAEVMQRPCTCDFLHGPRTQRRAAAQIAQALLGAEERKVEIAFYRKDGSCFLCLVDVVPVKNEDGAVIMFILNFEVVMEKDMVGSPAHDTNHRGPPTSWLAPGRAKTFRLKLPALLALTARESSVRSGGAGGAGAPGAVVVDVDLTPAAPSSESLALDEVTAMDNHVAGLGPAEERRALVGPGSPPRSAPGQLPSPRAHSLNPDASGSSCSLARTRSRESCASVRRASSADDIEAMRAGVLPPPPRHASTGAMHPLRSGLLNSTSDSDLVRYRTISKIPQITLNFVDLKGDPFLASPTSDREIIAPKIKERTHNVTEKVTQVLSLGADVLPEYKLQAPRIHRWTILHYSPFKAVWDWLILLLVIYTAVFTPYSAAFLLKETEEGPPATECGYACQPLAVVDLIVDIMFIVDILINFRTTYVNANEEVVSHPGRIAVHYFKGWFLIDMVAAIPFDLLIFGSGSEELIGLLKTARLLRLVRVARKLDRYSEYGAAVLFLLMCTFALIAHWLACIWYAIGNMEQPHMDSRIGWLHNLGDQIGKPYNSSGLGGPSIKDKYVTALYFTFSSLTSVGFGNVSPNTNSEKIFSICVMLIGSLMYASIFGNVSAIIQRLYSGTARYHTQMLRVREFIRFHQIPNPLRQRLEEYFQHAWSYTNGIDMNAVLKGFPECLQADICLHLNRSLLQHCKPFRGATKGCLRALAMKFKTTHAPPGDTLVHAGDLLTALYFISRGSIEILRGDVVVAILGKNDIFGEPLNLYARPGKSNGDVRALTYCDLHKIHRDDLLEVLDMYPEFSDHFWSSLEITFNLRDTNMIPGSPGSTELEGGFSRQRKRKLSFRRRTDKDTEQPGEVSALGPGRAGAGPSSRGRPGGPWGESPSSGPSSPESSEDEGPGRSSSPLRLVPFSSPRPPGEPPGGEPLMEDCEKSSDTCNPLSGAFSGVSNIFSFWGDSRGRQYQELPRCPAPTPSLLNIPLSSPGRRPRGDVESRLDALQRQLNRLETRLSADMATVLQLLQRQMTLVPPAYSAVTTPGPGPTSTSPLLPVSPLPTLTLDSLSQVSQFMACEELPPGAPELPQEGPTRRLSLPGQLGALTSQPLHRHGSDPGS

| Compound | hERG current change (%, negative = inhibition) at 10uM |
| --- | --- |
| Cc1ccccc1NC(=O)NCCCN1CCCC1 | 26.6% |
| COc1ccc(C(C)=O)cc1CSc1nc2cc(Cl)ccc2o1 | 9.66% |
| CC(=O)c1ccc(NC(=O)CNCC(c2ccccc2)N(C)C)cc1.O=C(O)C(=O)O (centres unmarked) | 2.26% |
| O=C(O)C(Cc1ccc(Cl)cc1)NS(=O)(=O)c1ccc(Cl)cc1 (centres unmarked) | 27.1% |
| Cc1ccc(SC/C(O)=C(\C#N)c2nc3ccccc3s2)cc1 | 29.9% |
| C[C@H](NS(=O)(=O)c1ccc(Cl)c(Cl)c1)C(=O)OCc1cc(=O)n2cc(Br)ccc2n1 | -63.4% |
| O=C(OCc1nc2ccccc2[nH]1)C1CCCCC1 | 2.85% |
| Cc1nc2scc(C)n2c(=O)c1S(=O)(=O)N1CCN(c2ccc([N+](=O)[O-])cc2)CC1 | -12% |
| CCCn1c2ccc(F)cc2c2nnc(SCCN3CCCCC3)nc21 | -64.2% |
| CCc1ccc2[nH]c(=O)c(CN(CCN(CC)CC)C(=S)NCc3ccco3)cc2c1 | -67.9% |
| Cc1c(Cl)c([N+](=O)[O-])nn1CCCC(=O)O | 9.17% |
| O=C(NC1CCS(=O)(=O)C1)c1cccc(S(=O)(=O)N2CCCCCC2)c1 (centres unmarked) | 1.79% |
| CC1CCN(C(=O)COc2ccc(S(=O)(=O)N3CCOCC3)cc2)CC1 | -1.39% |
| CC(C)C(c1nnnn1C1CCCCC1)N1CCc2ccccc2C1 (centres unmarked) | 2.91% |
| O=C(NNS(=O)(=O)c1cccc(Cl)c1)c1cc(-c2ccc(F)cc2)nc2ccccc12 | 11.6% |
| COc1ccccc1C(=O)Nc1ccccc1SC | -20.3% |
| CCN(CC)C(=O)Oc1nnc(SC(C)C)n1-c1ccc(Cl)c(Cl)c1 | -7.2% |
| O=C(Nc1nc(-c2ccc(F)cc2)cs1)c1cnccn1 | -0.514% |
| O=C(CN1CCC(C(=O)c2ccc(F)cc2)CC1)Nc1ccccc1 | -29.7% |
| Cc1cc(=O)[nH]c(SCC(=O)Nc2nc(-c3ccccc3)c(-c3ccccc3)o2)n1 | 3.76% |
| O=C(NCc1ccccn1)c1ccccc1OCc1ccc(Cl)cc1Cl | -1.04% |
| COc1ccc(C2CC(c3ccc(OC)cc3)n3nc(NC(=O)c4ccco4)nc3N2)cc1 (centres unmarked) | -19.2% |
| CNC(=O)COc1coc(CN2CCN(Cc3ccccc3)CC2)cc1=O | 1.83% |
| O=C(Nc1ccccc1C(=O)O)c1ccc(NC(=O)c2ccc(Br)o2)cc1 | 11.7% |
| CCC1(OC(=O)c2ccccc2)CC(C)N(C)CC1C.Cl (centres unmarked) | -7.85% |
| Cc1ccc(S(=O)(=O)c2nnn3c2nc(N2CCOCC2)c2ccccc23)c(C)c1 | -31.3% |
| Cc1nc2ccc(NC(=O)c3cccs3)cc2c(=O)n1Cc1ccc(Cl)cc1 | 9.84% |

| Compound | hERG current change (%, negative = inhibition) at 10uM |
| --- | --- |
| O=C(CCCOc1ccc(Cl)cc1)NCCc1ccccc1 | 5.77% |
| CC1(C)CC(=O)C2=C(C1)OC1=C(C(=O)CC(C)(C)C1)C2c1ccccc1 | 16.9% |
| CC(C)(C)c1ccc(OCC(=O)N(Cc2cccs2)C2CCS(=O)(=O)C2)cc1 (centres unmarked) | -54.2% |
| COc1ccc(/C(O)=C2/C(=O)C(=O)N(c3ccccn3)C2c2ccc(F)cc2)cc1 (centres unmarked) | 35.2% |
| COC(=O)CC1(CC(=O)OC)C(=O)N(c2ccccc2)C(=O)N(c2ccccc2)C1=O | 11.7% |
| Cc1ccc(C(=O)N2CCN(c3ccc(NC(=O)c4cccnc4)cc3)CC2)cc1 | -38.8% |
| CCOc1ccc(NC(=O)CN2CCN(CC(=O)Nc3ccc(OC)cc3OC)CC2)cc1 | -74.2% |
| CCOC(=O)CN1CCC(c2ccccc2)CC1 | -2.19% |
| CC(C)(C)NC(=O)C(c1ccc(O)cc1)N(C(=O)Cn1nnc(-c2ccc(F)cc2)n1)c1ccccc1F (centres unmarked) | -1.66% |
| COC(=O)CNC(=O)c1cc(-c2ccncc2)nc2c(C)c(Cl)ccc12 | -27.9% |
| O=C(NCc1cccc(F)c1)C1CCC(=O)N(CCc2cccc(F)c2)C1 (centres unmarked) | -30.7% |
| COc1ccccc1CNC(=O)CNC(=O)[C@@H]1Cc2ccccc2CN1 | 1.14% |
| Cc1nn(C)cc1[C@@H]1C[C@H]2CN(Cc3cccc(Cl)c3)C(=O)[C@]23CCCN13 | -36.8% |
| CCn1nnc(NC(=O)c2ccc(-c3ccc(Cl)cc3)o2)n1 | -53.5% |
| Cc1cccn2c(=O)c(/C=C(\C#N)C(=O)NCc3ccco3)c(N3CCCCC3)nc12 | -37.8% |
| CC/C(=N\NC(=O)C1CC1)c1cccc(Cl)c1 | 30.9% |
| CC12CCC(=O)N1C(C(=O)N1CCN(c3cccc(Cl)c3)CC1)CS2 (centres unmarked) | -19.4% |
| COc1ccc(CN(C(=O)c2nsc(Cl)c2Cl)C(C(=O)NC2CCCC2)c2ccc(C)cc2)cc1 (centres unmarked) | -12.4% |
| N#Cc1nc(COc2ccc(F)cc2)oc1N1CCN(Cc2ccccc2)CC1 | -75.3% |
| S=c1[nH]nc(COc2ccccc2)n1/N=C/C=C/c1ccco1 | 3.42% |
| COc1ccc2c(c1)c1c3n2CCN(C)C3=NCC1.Cl | -67.7% |
| COc1cc2c(cc1OC)CN(c1nc(CN3CCOCC3)nc3sc4c(c13)CCCC4)CC2 | -73.6% |
| O=C(COC(=O)CCCN1C(=O)c2ccccc2C1=O)Nc1cc(Cl)cc(Cl)c1 | -3.11% |
| CC(C)CCn1c(=O)c2ccccc2n2c(CN(C)Cc3ccccc3)nnc12 | -80.7% |
| Clc1cccc(-c2sc(Nc3ccccc3)n[n+]2-c2ccccc2)c1Cl.[Cl-] | 5.53% |
| CCOC(=O)C(=O)N1CCN(c2cc3c(cc2[N+](=O)[O-])n(C)c(=O)n3C)CC1 | -24.2% |
| c1ccc(C2CCC(N3CCC(N4CCCCC4)CC3)CC2)cc1 (centres unmarked) | 10.8% |

| Compound | hERG current change (%, negative = inhibition) at 10uM |
| --- | --- |
| Cc1ccc(S(=O)(=O)N(Cc2ccccc2)c2ccccc2C(=O)NCc2cccnc2)cc1 | -33.2% |
| Cc1ccc(OCC(O)Cn2c(=N)n(CCN3CCCCC3)c3ccccc32)cc1.Cl (centres unmarked) | -72.9% |
| Cc1ccnc(NC(=O)c2ccc(Cl)c(S(=O)(=O)N3CCCC3)c2)c1 | -15.7% |
| C=CCN1CCN(C(=O)c2oc3ccccc3c2C)CC1 | -0.434% |
| COc1cccc(-n2nc(C(=O)O)c3ccccc3c2=O)c1 | 6.72% |
| Cc1cc(=O)oc2cc(OC(C)C(=O)NCc3ccccn3)ccc12 (centres unmarked) | 9.03% |
| COc1ccc(C2CC(=O)C(C=NCCN3CCN(C(=S)Nc4ccccc4)CC3)=C(O)C2)cc1OC (centres unmarked) | -20.1% |
| O=C(CNc1cccc([N+](=O)[O-])c1)N/N=C/c1ccc([N+](=O)[O-])o1 | -36% |
| O=C(NC1CCN(Cc2ccccc2)CC1)c1ccccc1OCc1ccccc1Cl | -69.2% |
| O=C(Nc1cccc(Cl)c1)Nc1nnc(-c2ccccc2)o1 | 3.18% |
| O=C(CN1C(=O)NC2(CCCC2)C1=O)N1CCN(S(=O)(=O)c2ccccc2F)CC1 | 22.3% |
| COc1cccc(C2NC(=O)NC(C)=C2C(=O)Nc2ccc(C)cc2)c1OC (centres unmarked) | -6.16% |
| O=C(CCc1nc2ccccc2c(=O)[nH]1)NC1CCN(Cc2ccccc2)CC1 | -0.782% |
| CC1CC(C)CN(CCC(=O)Nc2ccc3c(c2)CCC3)C1.Cl (centres unmarked) | -43.6% |
| CN(C)c1ccc(CN(Cc2ccco2)C(=O)c2ccco2)cc1 | -30.1% |
| NC(=O)c1nsc(C(=O)N(c2ccc3c(c2)OCO3)C(C(=O)NCC2CCCO2)c2ccc(F)cc2)c1N (centres unmarked) | -8.25% |
| CCNC(=O)/C(C#N)=C/c1c(N2CCCCCC2)nc2ccccn2c1=O | -9.13% |
| NS(=O)(=O)c1ccc(CCNC(=S)NC2CCCC2)cc1 | 11.2% |
| COC(=O)c1c(NC(=O)C2CCC2)sc(C(=O)N(C)C)c1C | 4% |
| Cl.O=C(NC1CCN(Cc2ccccc2)CC1)c1ccccc1OCc1ccccc1 | -69.3% |
| O=C(Nc1ccc(F)cc1F)N1CCCN(c2ccc([N+](=O)[O-])cn2)CC1 | -50.2% |
| Cc1cc(=O)oc2cc(OC(C)C(=O)NCCCn3ccnc3)ccc12 (centres unmarked) | 9.44% |
| Clc1ccc(-c2nnc(SCc3cn4ccsc4n3)n2CC2CCCO2)cc1 (centres unmarked) | -29.2% |
| COc1ccc(NC(C)=O)cc1NC(=O)CN1CCN(CC(=O)Nc2ccc(Cl)cc2)CC1 | -69.8% |
| CCOC(=O)c1ccc(NC(=O)NCc2ccccc2)cc1 | -9.51% |
| CSc1ccccc1NC(=O)c1c(Br)cnn1C | -1.39% |
